Structures are written as SMILES. Several values for one entry are separate records, joined by “and”; a condition that tells them apart may be missing. Equal entries are not always repeated.

The nature of one test: small molecules captured by biotinylated probe aFSTL3 – biochemical, small-molecule microarray, fluorescence 635/667, stem cell growth factor project, primary screen (AID 1064).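 Note: measures binding of the biotinylated anti-FSTL3 antibody to printed compounds.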 To be noted: higher = more signal; small-molecule microarray, probe aFSTL3, fluorescence unless noted.
For the molecule `CCCC=C(CCC)[C@@H](NP(=O)(c1ccccc1)c1ccccc1)c1ccccc1`, the composite z-score was -0.335.
In the case of `COC(=O)[C@H]1C(=O)c2ccccc2O[C@@](C(=O)OC)(c2ccccc2)[C@@H]1c1ccccc1`, the composite z-score is -0.384.
Molecule `C[C@@H]1Cc2c(cnc3c2CN(C)CC3)CO1` yielded a composite z-score of -0.0578.
`COc1cc2c(cc1O)C(C)N(C)CC2` (centres undefined) yielded a composite z-score of 0.661.
In turn, `CN1CCc2nc(CO)c(CO)cc2C1` displayed a composite z-score of -0.304.
The molecule `COC(=O)C1(C)C=C2C(=C(C)C(=O)C2C)CN1` (centres undefined) registered a composite z-score of 1.28.
Consider `CC1N(P(=O)(c2ccccc2)c2ccccc2)CC(O)(c2ccccc2)CC12CC2` (centres undefined), for which the composite z-score is 0.401 and 0.0381.
Same read-out and setting: then `OCc1ccc(C2=CC(c3cccs3)N(Cc3cccc(OC(F)(F)F)c3)CC2)cc1` (centres undefined), with -0.0593; and `CN1CCC(c2ccc(CO)cc2)=CC1C1CC1` (centres undefined), with -0.394; and `COC(=O)[C@H]1[C@@H](O)[C@@]2(O)c3c(OC)cc(OC)cc3O[C@@]2(c2ccc(OC)cc2)[C@@H]1c1ccccc1`, with -0.327.
Turning to `CN1CCC(c2ccc(CO)cc2)=CC1c1cccs1` (centres undefined), the composite z-score was -0.182.
Regarding `COC(=O)[C@@]1(Cc2ccc(F)cc2)[C@H]2c3cc(C(=O)N(C)C)[nH]c3C[C@H]2CN1C(=O)c1ccccc1`, the composite z-score is 0.0665 [setting not given].
Turning to `CCCc1cc2c(n1Cc1ccc(C)cc1)C(C)C1CN(C(=O)c3ccccc3)C(C)(C(=O)OC)C21` (centres undefined), the composite z-score turned out to be 1.37.
`COc1cc2c(cc1O)C=[N+](C)CC2` showed a composite z-score of -0.0131.
Molecule `CCCc1cc2c(n1Cc1ccco1)C(C)C1CN(C(=O)c3ccccc3)C(C)(C(=O)OC)C21` (centres undefined) yielded a composite z-score of 1.03.
In the case of `CCCC[C@@H]1C[C@H]1[C@@H](NP(=O)(c1ccccc1)c1ccccc1)c1ccc(Cl)cc1`, the composite z-score amounted to 1.68.
For the molecule `COC(=O)[C@@]1(Cc2ccccc2)[C@H]2c3cc(C(=O)N(C)C)[nH]c3C[C@H]2CN1C(=O)c1ccccc1`, the composite z-score amounted to 0.469.
In the case of `CCCc1cc2c(n1Cc1cccc(Cl)c1)C(C)C1CN(C(=O)c3ccccc3)C(C)(C(=O)OC)C21` (centres undefined), the composite z-score was found to be 1.04.
The molecule `COC(=O)[C@H]1[C@H](c2ccccc2)C(=O)[C@]2(O)c3ccccc3O[C@@]12c1ccccc1` displayed a composite z-score of -0.521.
As for `C[C@H]1O[C@H]2C3=C(C(=O)[C@@H]4O[C@@H]4[C@@H]3O)[C@@H]1[C@@H]1[C@@H](C)OC=C3[C@@H](O)[C@H]4O[C@H]4C(=O)[C@]312`, the composite z-score is -0.294.
Molecule `CCc1cc2c(nc1CC)CCN(CCC(C)=NOC)C2` yielded a composite z-score of 0.515.
The molecule `O=P(c1ccccc1)(c1ccccc1)N1CC2(CC2)CC(O)(c2ccccc2)C1` (centres undefined) yielded a composite z-score of 0.234.
Same read-out and setting: as for `OCc1ccc(C2=CC(C3CC3)N(Cc3sc4ccccc4c3Cl)CC2)cc1` (centres undefined), the figure is 0.0908; as for `C=C(CC1(C(C)NP(=O)(c2ccccc2)c2ccccc2)CC1)c1ccccc1` (centres undefined), 0.21; as for `C=C(CC1(CNP(=O)(c2ccccc2)c2ccccc2)CC1)c1ccccc1`, 0.019.
Regarding `CCOC(=O)[C@H]1CC=C2C(=O)Oc3ccccc3[C@@H]21`, the composite z-score is 0.0468.
`CCOC(=O)[C@H]1CC=C2C(=O)Oc3ccc(Br)cc3[C@@H]21` came in with a composite z-score of 0.165.
Same read-out and setting: then `C[C@@H]1OC=C2[C@@H](O)[C@H]3O[C@H]3C(=O)[C@]23[C@H]1[C@H]1C2=C([C@@H](O)[C@H]4O[C@H]4C2=O)[C@@H]3O[C@@H]1C`, with -0.532; and `COC(=O)[C@@]1(Cc2ccccc2)[C@H]2c3cc(C(=O)N(C)C)n(C)c3C[C@H]2CN1C(=O)c1ccccc1`, with 0.739; and `c1ccc(-c2cc3c(nc2-c2ccccc2)CCNC3)cc1`, with 0.0329.
In turn, `COC(=O)NCC=Cc1nc(CCC=CC(=O)O[C@H]2CC3CC(=O)O[C@@H](C=CCC(C)C)C[C@@H]4CC[C@H](C)[C@@H](C[C@@H](OC)C[C@H](C2)O3)O4)co1` yielded a composite z-score of -0.117.
For `CCCc1cc2c(n1CCO)C(C)C1CN(C(=O)c3ccccc3)C(C)(C(=O)OC)C21` (centres undefined), the composite z-score worked out at 1.44.

The nature of another test: binders from COS7 lysate, DM2A8 probe, primary screen, torsin A project, cell lysate, small-molecule microarray, fluorescence 635/667 (AID 1065). The note with it: higher = more signal; small-molecule microarray, COS7 cell lysate, probe DM2A8, fluorescence, COS7 lysate expressing mutant human TOR1A unless noted.
The molecule `CCCC=C(CCC)[C@@H](NP(=O)(c1ccccc1)c1ccccc1)c1ccccc1` came in with a composite z-score of 0.0595.
As to `COC(=O)[C@H]1C(=O)c2ccccc2O[C@@](C(=O)OC)(c2ccccc2)[C@@H]1c1ccccc1`, the composite z-score was -0.262.
Consider `C[C@@H]1Cc2c(cnc3c2CN(C)CC3)CO1`, for which the composite z-score came to 0.442.
Molecule `COc1cc2c(cc1O)C(C)N(C)CC2` (centres undefined) showed a composite z-score of -0.144.
On to `CN1CCc2nc(CO)c(CO)cc2C1`, for which the composite z-score came to 0.267.
In the case of `COC(=O)C1(C)C=C2C(=C(C)C(=O)C2C)CN1` (centres undefined), the composite z-score is -0.297.
Turning to `CC1N(P(=O)(c2ccccc2)c2ccccc2)CC(O)(c2ccccc2)CC12CC2` (centres undefined), the composite z-score is -1.21 and -0.157.
`OCc1ccc(C2=CC(c3cccs3)N(Cc3cccc(OC(F)(F)F)c3)CC2)cc1` (centres undefined) gave a composite z-score of 0.466.
Same read-out and setting: as for `CN1CCC(c2ccc(CO)cc2)=CC1C1CC1` (centres undefined), the figure is -0.0038.
Consider `COC(=O)[C@H]1[C@@H](O)[C@@]2(O)c3c(OC)cc(OC)cc3O[C@@]2(c2ccc(OC)cc2)[C@@H]1c1ccccc1`, for which the composite z-score came out at 0.287.
With `CN1CCC(c2ccc(CO)cc2)=CC1c1cccs1` (centres undefined), the composite z-score is -0.191.
Same read-out and setting: as for `COC(=O)[C@@]1(Cc2ccc(F)cc2)[C@H]2c3cc(C(=O)N(C)C)[nH]c3C[C@H]2CN1C(=O)c1ccccc1`, the figure is -0.441 [setting not given]; as for `CCCc1cc2c(n1Cc1ccc(C)cc1)C(C)C1CN(C(=O)c3ccccc3)C(C)(C(=O)OC)C21` (centres undefined), 1.32; as for `COc1cc2c(cc1O)C=[N+](C)CC2`, -0.532.
As to `CCCc1cc2c(n1Cc1ccco1)C(C)C1CN(C(=O)c3ccccc3)C(C)(C(=O)OC)C21` (centres undefined), the composite z-score stood at 1.05.
Still for that read-out and setting: as for `CCCC[C@@H]1C[C@H]1[C@@H](NP(=O)(c1ccccc1)c1ccccc1)c1ccc(Cl)cc1`, the figure is -1.94; as for `COC(=O)[C@@]1(Cc2ccccc2)[C@H]2c3cc(C(=O)N(C)C)[nH]c3C[C@H]2CN1C(=O)c1ccccc1`, -0.365.
As for `CCCc1cc2c(n1Cc1cccc(Cl)c1)C(C)C1CN(C(=O)c3ccccc3)C(C)(C(=O)OC)C21` (centres undefined), the composite z-score came out at 0.49.
Regarding `COC(=O)[C@H]1[C@H](c2ccccc2)C(=O)[C@]2(O)c3ccccc3O[C@@]12c1ccccc1`, the composite z-score was 0.824.
In the case of `C[C@H]1O[C@H]2C3=C(C(=O)[C@@H]4O[C@@H]4[C@@H]3O)[C@@H]1[C@@H]1[C@@H](C)OC=C3[C@@H](O)[C@H]4O[C@H]4C(=O)[C@]312`, the composite z-score turned out to be 0.0164.
Still for that read-out and setting: then `CCc1cc2c(nc1CC)CCN(CCC(C)=NOC)C2`, with 0.974; and `O=P(c1ccccc1)(c1ccccc1)N1CC2(CC2)CC(O)(c2ccccc2)C1` (centres undefined), with -0.86; and `OCc1ccc(C2=CC(C3CC3)N(Cc3sc4ccccc4c3Cl)CC2)cc1` (centres undefined), with 1.02.
On the same count and under the same terms, as for `C=C(CC1(C(C)NP(=O)(c2ccccc2)c2ccccc2)CC1)c1ccccc1` (centres undefined), the figure is -0.954.
On the same count and under the same terms, as for `C=C(CC1(CNP(=O)(c2ccccc2)c2ccccc2)CC1)c1ccccc1`, the figure is -0.115; as for `CCOC(=O)[C@H]1CC=C2C(=O)Oc3ccccc3[C@@H]21`, -0.775.
Take `CCOC(=O)[C@H]1CC=C2C(=O)Oc3ccc(Br)cc3[C@@H]21`: the composite z-score is 0.384.
Regarding `C[C@@H]1OC=C2[C@@H](O)[C@H]3O[C@H]3C(=O)[C@]23[C@H]1[C@H]1C2=C([C@@H](O)[C@H]4O[C@H]4C2=O)[C@@H]3O[C@@H]1C`, the composite z-score worked out at 0.0437.
In turn, `COC(=O)[C@@]1(Cc2ccccc2)[C@H]2c3cc(C(=O)N(C)C)n(C)c3C[C@H]2CN1C(=O)c1ccccc1` yielded a composite z-score of -0.389.
`c1ccc(-c2cc3c(nc2-c2ccccc2)CCNC3)cc1`: the composite z-score is -0.112.
Regarding `COC(=O)NCC=Cc1nc(CCC=CC(=O)O[C@H]2CC3CC(=O)O[C@@H](C=CCC(C)C)C[C@@H]4CC[C@H](C)[C@@H](C[C@@H](OC)C[C@H](C2)O3)O4)co1`, the composite z-score was -0.381.
`CCCc1cc2c(n1CCO)C(C)C1CN(C(=O)c3ccccc3)C(C)(C(=O)OC)C21` (centres undefined) registered a composite z-score of 1.73.

Values taken from PubChem BioAssay.
